# Test results: the supplement of paper PMC3334620
# In all, about 33,000 sequences were measured (“E-score (-0.5 to 0.5)”: median about -0.04, highest 2% from about 0.36 on). The entries come from a sample that favours the highest values as a whole.
# Target: T1, Hmlalpha2 (UniProt P0CY09)
# T1 sequence: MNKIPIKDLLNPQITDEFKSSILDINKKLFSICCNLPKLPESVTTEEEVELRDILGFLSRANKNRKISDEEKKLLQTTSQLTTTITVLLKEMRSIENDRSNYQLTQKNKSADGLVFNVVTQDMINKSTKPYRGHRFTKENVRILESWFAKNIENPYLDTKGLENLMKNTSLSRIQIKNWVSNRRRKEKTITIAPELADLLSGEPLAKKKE
# Assay: PBM E-score (8-mer binding enrichment) (E-score (-0.5 to 0.5)); higher = stronger / more preferred TF binding
# Conditions: protein concentration: 200 nM; construct: GST-full length
# Procedure: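 Universal 'all 10-mer' protein binding microarrays (Agilent AMADID 015681) probed with GST-tagged S. cerevisiae TFs (full-length or DBD) made by in vitro transcription/translation (PURExpress), about 100-200 nM. Bound TF was detected with fluorescent anti-GST. Each ungapped 8-mer (which stands for itself and its reverse complement) is scored by the PBM enrichment score (E-score), a modified Wilcoxon-Mann-Whitney statistic from -0.5 to +0.5, computed with the Universal PBM Analysis Suite. Scale: above 0.35 generally sequence-specific binding.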
row,Sequence,PBM E-score
1,ATGTACGA,0.281
2,ATCACACG,0.371
3,CGGAACCC,-0.13
4,TACACAGA,0.424
5,ACACGCCT,0.374
6,AAAGAGCT,-0.0941
7,GAGACGGA,-0.095
8,CCACGACA,-0.103
9,GATTAAGA,0.0797
10,ATGTAACA,0.454
11,AAGTATTG,0.0978
12,ACGTCCTC,-0.162
13,ACACGTGT,0.432
14,AGTGCCAC,-0.215
15,CTTATGTA,0.409
16,ACGCTATA,0.0242
17,CGTGTATA,0.452
18,AATTACGT,0.382
19,ACACGTTG,0.35
20,ATCTACGC,0.368
21,ACTTGTAA,0.381
22,CACACGAG,0.152
23,ACATGTAT,0.454
24,ACGTAACG,0.161
25,ATGTAATG,0.479
26,GACTACTC,-0.0288

row,Sequence,PBM E-score
1,GACTCTGC,-0.314
2,ATGAGGCG,-0.102
3,GCGTGTTA,0.46
4,ACCTAGTC,-0.177
5,CCGTGTTA,0.44
6,GCACATGA,0.0937
7,AAACGTGA,0.168
8,CTACACTC,0.145
9,TATTACAA,0.416
10,CGTGTTGC,0.301
11,GCTCTCCC,-0.266
12,CCCTATCG,-0.272
13,ATGTAGAG,0.376
14,GGCAGCCC,-0.418
15,GCTATTCA,0.0214
16,ATAACACA,0.439
17,CACATTGA,0.097
18,CGTACACA,0.347
19,AAAACACA,0.333
20,ATTACGGG,-0.0184
21,GCGCCAAC,-0.0446
22,TAACACTA,0.316
23,ATGTGTAG,0.349
24,AATACGCA,0.385
25,CCGGCAGC,-0.36
26,ACTTAACG,0.14

row,Sequence,PBM E-score
1,AGTCTGCC,-0.184
2,CCGGACGA,-0.0406
3,ACCTCTTC,-0.0525
4,GCATGACC,-0.191
5,CAGTTCTC,-0.179
6,AGCTCCCA,-0.128
7,ATGTACTA,0.397
8,CCAACCCG,-0.242
9,ACACGTTA,0.408
10,AATAACTG,0.0798
11,CCCTACAC,0.247
12,ACCTTGGC,-0.242
13,CCGCCAAA,-0.105
14,GGATAGGA,-0.212
15,ACTGCTCG,-0.0631
16,AAAATCGT,0.0614
17,ACATATGT,0.369
18,AACGAAGT,0.0804
19,CAGATCCA,-0.0975
20,GTTTCCCA,-0.0865
21,GGATTAGA,-0.216
22,AAGAAGAT,-0.0289
23,GCTGTGAA,0.0585
24,GCCAAGAC,-0.161
25,ACACGGTA,0.366
26,GAGTAGCA,-0.0964

row,Sequence,PBM E-score
1,TCATGTCA,0.359
2,CCCATTCG,-0.0725
3,CACCTTCC,-0.11
4,ATTTACAG,0.269
5,AACCTAGA,-0.109
6,ACGTAATC,0.392
7,TAGCTCAA,-0.0444
8,AAAGCCAT,0.0384
9,GGGGATAA,-0.178
10,TATCAACA,0.365
11,AATTAACT,0.173
12,CTCTTCGC,-0.205
13,AGCTCTAT,-0.102
14,AAACACAC,0.34
15,GTATATAA,0.29
16,AAGTAAAG,0.0486
17,AAGAACTG,-0.178
18,ACTCTATC,-0.0301
19,GCGTAAAC,0.404
20,GCTTCAAC,0.0375
21,CATTAGAG,-0.127
22,GAATGTAC,0.16
23,AACTACGT,0.186
24,CTATACAC,0.213
25,AACATACA,0.368
26,AGAACGAC,-0.0288

row,Sequence,PBM E-score
1,CTGTAGTC,-0.0729
2,TACATGGA,0.429
3,ATGTTATG,0.425
4,AGATGTTG,-0.0256
5,ATTTTTAA,0.237
6,AGCGCGCA,0.0691
7,AAGCATGT,0.377
8,ATTAATGA,0.0848
9,AGATTGTG,0.0599
10,CTACATCA,0.222
11,ATAACATG,0.452
12,ATGTGTGG,0.0473
13,ACACGACA,0.412
14,GCTAGCGA,-0.117
15,ACCCTGAT,-0.3
16,AACGTAAC,0.207
17,AGTGTATA,0.114
18,ACGTAAAG,0.372
19,CGTAACGC,0.193
20,GCTGTACA,0.154
21,ATTACGAA,0.289
22,AATGTGTA,0.371
23,ACAAACAT,0.305
24,AATACATT,0.329
25,GACTGACC,-0.192
26,ATTTACAA,0.453

row,Sequence,PBM E-score
1,TCTGTACA,0.258
2,TATGTTGA,0.364
3,CAGTGTTA,0.212
4,GACGTGAA,-0.0003
5,CCGGACAA,0.0112
6,ATGTTATC,0.401
7,CTTGTATC,0.264
8,CATACACG,0.398
9,GCGTAAAA,0.4
10,GTGTAACA,0.411
11,GAATTATA,0.113
12,ACGGTCCC,-0.356
13,GGGTTACA,0.218
14,GGCGGGAC,-0.194
15,ACTGCTTG,-0.00682
16,ATTAACGG,-0.00314
17,GACGCGGA,0.0365
18,ACATAACA,0.434
19,CCGTAATC,-0.00299
20,CTACACAG,0.421
21,CTACACTA,0.208
22,GCTACACA,0.323
23,ATTAAACA,0.322
24,ATTACGCA,0.435
25,CTATTCGC,-0.117
26,ATTATAGA,0.0519

row,Sequence,PBM E-score
1,AACAACCG,0.156
2,GGTGTGCA,-0.155
3,CGGGTAAA,0.234
4,CTGTGTCA,0.0766
5,AAGTAGGC,-0.0798
6,ACACACGC,0.288
7,CGCTCTCA,-0.165
8,CATGCGAC,0.0966
9,CGTTTACC,0.0999
10,AACAACAG,0.108
11,GGCCTACC,-0.247
12,GCATTACC,8e-05
13,CTGGATCC,-0.25
14,ACTACCGA,-0.12
15,TTTACAAA,0.412
16,ATACATGG,0.451
17,TGTTGTAA,0.401
18,ATTACAAA,0.414
19,AATTAACA,0.425
20,CTAAAAAC,0.0815
